In the library only some 3.9% were active in any assay of this set; here they are far more common.
Wnt bcat act: activates Wnt/beta-catenin signaling in a reporter cell assay; 1.2% of 300,000 active; AID 743398; activation, % at 9.35 µM; activator, plate reader; in the data active = activation above about 30%, passing the limit was not always enough; inconclusive = no clear call, values can overlap the other calls
HSF1 activator: increases HSF-1 driven luciferase reporter signal; 1.7% of 300,000 active; NIH3T3-HGL HSF-1 luciferase reporter, MG132, 8 h; 100% = twice DMSO control signal; AID 504408; activation, % at 9 µM;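 active = mean replicate activation of at least 50% with a set share of replicates each reaching 50%; inconclusive = only one of those two conditions met; inactive = mean below 50% and too few replicates reaching it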
esBAF inh: inhibitors of esBAF chromatin remodeling in mouse ES cells | Bmi1-luciferase knock-in reporter, 24 h; 100% = twice the neutral-well signal | 2% of 350,000 active | reporter increase, % at 12.5 µM | AID 602393; in the data active = activation above about 40%; inconclusive = no clear call, values can overlap the other calls;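 note: a rise in the Bmi1 reporter signal indicates esBAF inhibition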
MITF TRPM1 HTS: MITF TRPM1 promoter activation in melanoma cells. SK-MEL-5 TRPM1-promoter luciferase, 24 h; % of positive control, neutral wells = 0. activation, % at 12.5 µM. 0.75% of 300,000 active. AID 588334;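 active = mean activation of at least 80% with every replicate also reaching 80%; inconclusive = mean reaches 80% but some replicate falls short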
HSF1 inh: HSF1 inhibition | NIH3T3-HGL HSE-luciferase, MG132-induced, luminescence 8 h; stronger effect = lower value | activity change, negative = inhibition, % at 7.5 µM (by protocol) | 0.77% of 300,000 active;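 active = more than half of replicate wells show activity change below -50%, luminescence cut by over half; inconclusive = some wells, but at most half, below -50%; inactive = no replicate well below -50%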;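 note: luciferase reports HSF-1 transcriptional activity via heat shock element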
A number is an active result; - = inactive; ? = inconclusive; . = no result given.

SMILES	Wnt bcat act	HSF1 activator	esBAF inh	MITF TRPM1 HTS	HSF1 inh
CCCOC(=O)c1ccc(Oc2cn[nH]c2-c2ccc(O)cc2O)cc1	-	52	-	-	-
CC(C)NC(=O)Nc1ccc2c(c1)C(=O)N([C@@H](C)CO)C[C@@H](C)[C@H](CN(C)S(=O)(=O)c1ccc(Cl)cc1)OCCCC[C@@H](C)O2	.	.	-	.	.
COc1ccc(/C=C/C(=O)NC(=S)NCCc2ccc(OC)c(OC)c2)cc1	-	-	-	-	-61
COc1cccc(-c2ccc3n(c2=O)C[C@@H]2[C@@H](CO)[C@H](C(=O)NC4CCC4)N(S(C)(=O)=O)[C@H]32)c1	.	.	-	.	.
Cc1ccc(S(=O)(=O)N(C)C[C@H]2Oc3ccc(N(C)C)cc3CC(=O)N([C@@H](C)CO)C[C@H]2C)cc1	.	.	-	.	.
CCNC(=O)Nc1ccc2c(c1)C(=O)N(C)[C@@H]1CC[C@@H](CC(=O)NCc3ccccc3F)O[C@@H]1CO2	.	.	-	.	.
COCC(=O)N(C)C[C@H]1[C@H](c2ccc(-c3cccnc3)cc2)[C@@H](CO)N1C(C)=O	.	.	-	.	.
C[C@@H]1CN([C@@H](C)CO)C(=O)c2cccc(NC(=O)c3nc4ccccc4s3)c2O[C@H]1CN(C)Cc1ccncc1	.	.	-	.	.
COc1ccc(/C=C2\CN(Cc3ccccc3)C/C(=C\c3ccc(OC)c(O)c3)C2=O)cc1O	-	91	-	-	-
COc1cc(Cl)ccc1OCc1cc(C(=O)NC(C)Cc2cnccn2)no1 (configuration not stated)	47.0	59.1	66.6	88.3	-
O=[N+]([O-])c1ccccc1N/N=C/c1cc2ccccc2nc1Cl	.	-	-	-	-
COc1cccc(S(=O)(=O)N2CC[C@H]3[C@H](CO)Nc4ccc(C#Cc5ccccc5)cc4[C@H]32)c1	.	.	-	.	.
CCN1/C(=C/C=C/c2oc3ccc(-c4ccccc4)cc3[n+]2CC)Oc2ccc(-c3ccccc3)cc21	-	102.8	-	-	-
C/C=C/c1cnc2c(c1)C(=O)N([C@H](C)CO)C[C@H](C)[C@@H](CN(C)S(=O)(=O)c1ccc(OC)cc1)O2	.	.	-	.	.
CCCCS/C(N)=N/N=C/c1ccccc1O	.	87	.	-	-
N=c1c(C(=O)NCC2CCCO2)cc2c(=O)n3ccccc3nc2n1Cc1ccc(Cl)cc1 (configuration not stated)	-	57	-	-	-
COc1ccc(NC(=O)N(C)C[C@@H]2OCCCC[C@H](C)Oc3ccc(NS(=O)(=O)c4ccc(C)cc4)cc3C(=O)N([C@H](C)CO)C[C@@H]2C)cc1	.	.	-	.	.
CN1C[C@@H]2[C@H](c3ccccc31)[C@@H](CO)N2C(=O)Nc1cccc(F)c1	.	.	-	.	.
Fc1ccc(NC(=S)N/N=C/c2ccc(F)c(F)c2)cc1	-	-	.	-	-
CNC[C@@H]1Oc2ccc(NS(=O)(=O)c3c(C)noc3C)cc2C(=O)N([C@H](C)CO)C[C@@H]1C	.	.	-	.	.
Cc1noc(C)c1NC(=O)NCC[C@H]1CC[C@@H](NC(=O)Nc2cccc(Cl)c2)[C@@H](CO)O1	.	.	-	.	.
CC1CN(c2ccccc2)CCN1C(=O)c1cc(COc2c(F)cccc2F)on1 (configuration not stated)	-	-	-	-	-
CCCNC(=O)C[C@@H]1CC[C@@H]2[C@H](COC[C@H](O)CN2C(=O)c2ccccn2)O1	.	.	-	.	.
C[C@@H]1CN([C@@H](C)CO)C(=O)Cc2cc(NS(C)(=O)=O)ccc2O[C@H]1CN(C)S(=O)(=O)c1cccs1	.	.	-	.	.
C/C(=N\N(C)C)C1=C(O)c2ccccc2C1=O	-	-	.	-	-
SMILES	Wnt bcat act	HSF1 activator	esBAF inh	MITF TRPM1 HTS	HSF1 inh
Cc1ccc(C(C2=C(O)CC(C)(C)CC2=O)C2C(=O)CC(C)(C)CC2=O)s1 (configuration not stated)	-	-	.	-	-
Clc1cc2nc(-c3cccnc3Cl)[nH]c2cc1Cl	47	55	-	89	-
Cc1cc(/C=C2\SC(=S)NC2=O)c(C)n1-c1cccc(O)c1	36	-	.	-	-
CC(C)C[C@@H](CC#N)N1CCN(Cc2ccccc2)CCC1=O	-	-	-	-	-61
Cc1noc(C)c1NC(=O)N(C)C[C@H]1Oc2ccc(NC(=O)C3CC3)cc2C(=O)N([C@@H](C)CO)C[C@H]1C	.	.	-	.	.
CC(=O)Cc1nsc(NC(=O)c2cccc(F)c2)n1	.	-	61	-	-
CCOc1ccc(NC(=S)NC(=O)/C=C/c2ccc(C)cc2)c([N+](=O)[O-])c1	.	-	.	-	-
O=C(Cc1ccccn1)N[C@@H]1CC[C@@H](CCn2cc(-c3ccccc3)nn2)O[C@H]1CO	.	.	-	.	.
N#CCCN1CCN(C(=S)c2ccc(-c3cccc(Cl)c3)o2)CC1	.	?	78	-	-
CCCC#Cc1cnc2c(c1)C(=O)N([C@@H](C)CO)C[C@H](C)[C@@H](CN(C)C(=O)CCN1CCCCC1)O2	.	.	-	.	.
CC(/C=N\NC(=O)c1cc(C)oc1C)=C\c1ccccc1	-	-	-	-	-52
OC(c1cccc(Cl)c1)c1nc(-c2cnc3ccccc3c2)cs1 (configuration not stated)	-	.	-	.	.
Cc1ccc(/C(N)=N/OC(=O)/C=C/c2ccccc2)cc1	-	-	50.2	-	-
Cc1cnc(C(=O)OCC(=O)NCc2ccccc2)cn1	-	-	-	.	-
CC1=NN(c2ccccc2)C(=O)/C1=C/c1c(O)n(-c2ccc(F)cc2)[nH]c1=O	-	-	55	-	-
COc1cccc(C(=O)Nc2ccc(NC(=O)C3CC3)cn2)c1	-	-	.	101.5	-
C[C@@H]1CN([C@@H](C)CO)C(=O)c2cc(NC(=O)c3ccncc3)ccc2O[C@@H]1CN(C)Cc1ccc2c(c1)OCO2	.	.	-	.	.
Cc1ccc(NC(=O)c2ccccc2NC(=O)Cc2ccccc2)cc1	35	-	.	-	-
C[C@@H]1CCCCO[C@@H](CN(C)S(=O)(=O)c2ccccc2)[C@H](C)CN([C@@H](C)CO)C(=O)c2cc(N(C)C)ccc2O1	.	.	-	.	.
O=c1[nH]c(/C=C/c2ccc(Br)cc2)nc2ccccc12	45	65	-	-	-
COc1ccc(C(=O)Cc2ccc(OC)c(OC)c2)cc1	-	-	42	-	-
CCc1c(C)nc2cc(-c3ccc(Cl)cc3)[nH]n2c1=O	-	-	56	.	-
CC1(C)CC(NC(=O)COc2ccccc2Cl)CC(C)(C)N1	-	-	-	-	-65
N/C(=N\NC(=O)Nc1ccc(Cl)cc1)c1ccccn1	-	-	47	-	-
O=C(Nc1ccccc1)Nc1cccc2ccccc12	-	-	-	-	-
SMILES	Wnt bcat act	HSF1 activator	esBAF inh	MITF TRPM1 HTS	HSF1 inh
Cc1c(C(=O)NCC(C)C)sc2nc(-c3ccc(F)cc3)cn12	-	-	50	.	-
O=C(COC(=O)c1ccc2c(c1[N+](=O)[O-])C(=O)c1ccccc1C2=O)NC1CC1	-	124	.	-	-
COc1ccc(S(=O)(=O)Nc2ccc3c(c2)C(=O)N([C@H](C)CO)C[C@H](C)[C@@H](CN(C)C(=O)c2ccccc2)OCCCC[C@@H](C)O3)cc1	.	.	-	.	.
CC(C)Cc1ccc(-c2cc3nc(NCCCn4ccnc4)ccn3n2)cc1	-	.	61.1	.	.
Cc1ccc(/C=N/NC(=O)c2cccs2)cc1[N+](=O)[O-]	40	-	.	117	-
O=C(Nc1ccc(F)cc1)N[C@@H]1CC[C@@H](CCNS(=O)(=O)c2cccc(Cl)c2)O[C@H]1CO	.	.	-	.	.
C[C@H](CO)N1C[C@H](C)[C@H](CN(C)CC2CC2)Oc2ccc(NC(=O)Cc3cn(C)c4ccccc34)cc2CC1=O	.	.	-	.	.
C[C@@H]1CN([C@@H](C)CO)C(=O)Cc2cc(NC(=O)c3ccncc3)ccc2O[C@H]1CN(C)Cc1ccc(-c2ccccc2)cc1	.	.	-	.	.
CN(C)CC(=O)N[C@@H]1CC[C@@H](CCn2cc(CN(C)C)nn2)O[C@H]1CO	.	.	-	.	.
Cc1cc(O)c(NC(=O)c2cc([N+](=O)[O-])ccc2Cl)cc1C	-	99.6	-	-	-

From PubChem
